SW480 rereplic: DNA re-replication induction in SW480 cells; AID 624297; hit rate 1.8% among 340,000; SW480 DNA re-replication, Hoechst DNA content imaging, 48 h; Potency, µM (top dose mostly 46.1 µM), hits mostly activators; further: nearly all actives have a fitted effect of over 55% in size
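Hoechst fluorescence of nuclei (405 nm excitation, 500-530 nm emission) measured by plate-scanning imager after 48 hr compound exposure at 37 C; re-replication scored as increased number of nuclei with elevated intensity.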
MCF10A rerep: induces DNA re-replication in MCF 10a normal breast cells. MCF 10A DNA re-replication, Hoechst nuclear intensity, 48 h. Potency, µM (titrated, usually from 46.1 µM), most hits filed as activators. hit rate 2.9% among 350,000. AID 624296; further: nearly all actives have a fitted effect of over 50% in size
VP16 counter: Gal4-VP16 reporter inhibition counter-screen; Drosophila S2 Gal4-VP16 UAS-luciferase, luminescence, 20 h; Potency, µM (series often up to 53.6 µM), actives largely listed as inhibitors; hit rate 3.5% among 310,000; AID 2546;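 further: Gal4-VP16 expression switched on by copper sulfate through the metallothionein promoter; nearly all actives have a fitted effect of over 50% in size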
RORg inh: blocks mouse ROR gamma transcriptional activity. Drosophila S2 Gal4-RORgamma UAS-luciferase reporter, 20 h. Potency, µM (top dose mostly 53.6 µM), usual class: inhibitors. hit rate 5.4% among 310,000. AID 2551. P51450; further: nearly all actives have a fitted effect of over 60% in size
Target sequence (P51450 whole entry, looked up, the tested form may be a part): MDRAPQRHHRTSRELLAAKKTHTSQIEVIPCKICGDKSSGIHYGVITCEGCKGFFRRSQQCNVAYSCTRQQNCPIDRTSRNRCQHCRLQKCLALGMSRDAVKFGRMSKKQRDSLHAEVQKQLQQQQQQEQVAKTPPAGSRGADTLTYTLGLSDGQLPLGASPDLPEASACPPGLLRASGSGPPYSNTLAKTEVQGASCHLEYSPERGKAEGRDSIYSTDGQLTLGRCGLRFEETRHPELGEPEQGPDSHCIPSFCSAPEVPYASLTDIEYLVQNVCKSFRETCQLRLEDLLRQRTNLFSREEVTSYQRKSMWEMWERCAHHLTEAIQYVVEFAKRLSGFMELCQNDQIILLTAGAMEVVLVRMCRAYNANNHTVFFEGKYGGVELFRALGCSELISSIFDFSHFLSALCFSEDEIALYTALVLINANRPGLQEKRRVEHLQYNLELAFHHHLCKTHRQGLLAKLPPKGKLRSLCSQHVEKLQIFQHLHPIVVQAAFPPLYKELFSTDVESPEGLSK
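Drosophila S2 cells stably expressing Gal4-DBD/mouse RORγ fusion under metallothionein promoter plus UAS-luciferase; compound 1 h, then 700 uM CuSO4 induction for 20 h at ambient temperature; inhibition read as reduced luminescence.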
Giardia killer: kills Giardia lamblia | Giardia lamblia trophozoite viability | activity change, % at 7.66 µM, hits read low | AID 540267 | hit rate 0.15% among 340,000; in the data active means activity change below about -80%; inconclusive means between about -30% and that limit;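 further: parasites exposed to compound for two days anaerobically before the ATP read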
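Killing of trophozoites was scored by loss of ATP luminescence after a 48 hrs anaerobic exposure to compounds at 37 deg C, using 100 cells per well.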
BCR signal inh: inhibitors of chronic active B-cell receptor signaling; hit rate 0.05% among 340,000; ABC-DLBCL IkBa-CBG/CBR reporter, luminescence ratio, 4 h; Potency, µM (top dose mostly 46.1 µM), actives largely listed as inhibitors; active means well fitted inhibition curve with a large enough effect in the signal ratio, with a control signal flat, not every such curve was filed as active; inconclusive means small, poorly fitted or top-dose-only effect, or effect the other way, or a change in a side signal; the % refers to the signal ratio
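Doxycycline induced both beetle luciferases in TMD8 lymphoma cells; IKK-driven degradation limits the IkappaBalpha-fused green signal, while red luminescence normalises for cell number and nonspecific effects. Compounds tested up to 46 uM, 4 hrs.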
Numbers stand for hits; n = inactive; u = inconclusive; x = not tested or not shown; [ ] = another dose, or the depositor's remark. A selection: hits, their analogues and other compounds. The true share with any hit is near 8.3%. Unless noted, the call rests on the fitted dose curve; in most records, active means well fitted curve in the direction sought with a large enough effect; inconclusive means small, poorly fitted or top-dose-only effect, or another doubt; inactive means no such curve, though single readings can be large; an effect the other way counts as inactive or inconclusive.

SMILES	SW480 rereplic	MCF10A rerep	VP16 counter	RORg inh	Giardia killer	BCR signal inh
Cc1cccn2c(=O)c3cc(C(=O)NCc4ccco4)c(=N)n(CCc4ccccc4)c3nc12	18µM	2.9µM	n	n	n	u
O=C(c1cccc(C(F)(F)F)c1)C1CCCN(C(=O)/C=C/c2cnc[nH]2)C1 (configuration not stated)	n	n	n	n	n	n
COc1ccc(Nc2ccc3c(c2)=NC2(CCCCC2)[N+]=3[O-])cc1	3.98µM	13µM	11.2µM	11.2µM	n	u
Cc1ccc(S(=O)(=O)C(CNC(=O)c2ccc(F)c(F)c2)c2ccco2)cc1 (configuration not stated)	x	x	x	x	x	n
CC12CCC(O)CC1=CCC1C2CCC2(C)c3[nH]ncc3CC12 (configuration not stated)	u	15µM	x	x	n	x
COC(=O)C1=CN(C(C)C)C=C(C(=O)OC)C1c1cc2c(cc1Br)OCO2	u	14.6µM	n	n	n	n
CCc1cccc(C)c1NC(=O)C1CCCN1C(=O)NCc1ccccc1 (configuration not stated)	n	n	n	n	n	u
Cn1cnnc1SC/C(O)=C(\C#N)c1nc2ccccc2[nH]1	n	n	n	n	n	n
Cc1ccc2nc3c(cc(C(=O)NCc4ccccc4)c(=N)n3CCCn3ccnc3)c(=O)n2c1	5.2µM	8.2µM	x	x	n	x
Cn1c(=O)cc(OCCCC(=O)N2CCN(c3ccccc3)CC2)c2ccccc21	n	9.2µM	n	n	n	n
Cc1cc(C)c(C#N)c(SCc2nc3ccccc3c(=O)[nH]2)n1	u	10.3µM	u	n	n	n
COc1ccc(OC)c(Nc2cc3ccccc3c(=O)[nH]2)c1	20.6µM	16.4µM	x	x	n	x
CC[C@@]1(O)C(=O)COc2c1cc1n(c2=O)Cc2c-1nc1cccc(C(C)C)c1c2[Si](C)(C)C	x	x	u	n	x	x
O=C(CN1CCN(S(=O)(=O)c2ccc(Cl)c(C(F)(F)F)c2)CC1)NC(=O)NC1CCCCC1	n	n	x	x	n	x
S=c1[nH]nc(-c2ccc3ccccc3n2)n1-c1ccccc1	n	n	2µM	1.4µM	n	n
O=C(N/N=C\c1ccc([N+](=O)[O-])o1)c1cncc(Br)c1	n	u	u	u	u	u
CCCCC(=O)Nc1nnc(CCOC)s1	n	n	n	n	n	u
O=C(CCSc1ccc(Br)cc1)c1ccc(O)cc1	n	u	n	n	n	u
CCOc1ccc(NC(=O)c2ccc(F)c(S(=O)(=O)N3CCN(c4ccccn4)CC3)c2)cc1	n	n	u	n	n	n
O=c1[nH]c(/C=C/c2ccccc2OC(F)F)nc2c1cnn2-c1ccccc1	u	15µM	u	u	n	n
CCCC1CCC(=NNC(=O)CNc2ccc(OC)cc2)CC1 (configuration not stated)	14.6µM	n	n	n	n	n
Cc1cccc(-c2nnc(SCC#N)n2Cc2ccccc2)c1	n	n	n	n	n	n
C=C(C)CSc1cc(C)nc2c(-c3ccccc3)c(C)nn12	n	n	u	11µM	n	u
CCOC(=O)c1c(-c2ccc(C)o2)csc1NC(=O)CN(C)CC(=O)Nc1ccc(C)cc1	u	u	u	12.6µM	n	n
COc1ccc(-c2nnn3c2nc(NCc2ccccc2)c2ccccc23)cc1	u	1.64µM	n	n	n	n
SMILES	SW480 rereplic	MCF10A rerep	VP16 counter	RORg inh	Giardia killer	BCR signal inh
Cc1c(Cl)cccc1NC(=S)N/N=C/c1ccccc1Cl	n	n	4.5µM	1µM	n	n
CCOc1ccc(/C=C2/Sc3ccc(C(=O)N4CCN(C(=O)c5ccco5)CC4)cc3N(C)C2=O)cc1OC	x	x	n	n	x	u
CCn1c2ccccc2c2cc(/C=N/n3c(-c4cc(C)[nH]n4)n[nH]c3=S)ccc21	n	8.2µM	u	n	n	n
CCCn1nnnc1COc1ccc(C(N)=O)cc1	n	n	n	n	n	n
NC(=O)c1cnn2c(C(F)(F)F)cc(-c3ccccc3)nc12	n	n	n	n	n	x
O=C(COc1ccccc1-c1ccccc1)N/N=C/c1ccc2ccccc2c1	1.3µM	u	n	u	n	u
COc1ccc(CCN2CC(C(=O)Nc3cc(F)ccc3F)CC2=O)cc1OC (configuration not stated)	n	n	x	x	n	n
CCOC(=O)C(NC(=O)c1cccc(Cl)c1)(Nc1nnc(C)s1)C(F)(F)F (configuration not stated)	n	n	n	n	n	n
COc1ccc(/C=N/NC(=S)Nc2cccc(C(=O)O)c2)cc1	n	n	11µM	3.5µM	n	u
CCC1CN(C(=O)Nc2ccc(C)cc2)c2cc(C)ccc2O1 (configuration not stated)	n	u	n	n	n	n
CC1(C)Cc2c(sc(NC(=O)c3ccc(C(=O)c4ccccc4)cc3)c2C(N)=O)C(C)(C)N1	21µM	23µM	13µM	u	n	u
O=C(Nc1ccccc1N1CCCCC1)c1ccc([N+](=O)[O-])o1	u	u	x	x	u	n
Cc1ccc2nc(N3C(=O)C(O)=C(C(=O)c4ccco4)C3c3ccc(O)cc3)sc2c1 (configuration not stated)	x	x	n	n	x	u
CCNC(=S)N/N=C(\C)c1ccc(N2CCOCC2)cc1	n	n	3.55µM	2.51µM	n	u
CC1CCc2sc(NC(=S)NC(=O)c3ccccc3)c(C#N)c2C1 (configuration not stated)	n	u	u	14µM	n	n
COc1ccc(CCNC(=O)c2cc3c(=O)n4cccc(C)c4nc3n(Cc3ccco3)c2=N)cc1OC	u	u	1.1µM	1.6µM	n	u
CS(=O)(=O)Nc1cccc(-c2ccc3ncnc(NCCN4CCOCC4)c3c2)c1	x	x	n	u	x	x
O=C(C1=C(O)C(=O)N(c2nc3ccc(Cl)cc3s2)C1c1ccco1)c1ccco1 (configuration not stated)	n	13µM	x	x	u	n
C/C=C(\C)CN1CCC(n2nccc2NC(=O)CCOc2ccccc2)CC1	18µM	n	n	n	n	n
CCC(=O)[C@@]1(O)C(=O)N2C(=C3C(=O)OCCC31)N(Cc1ccccc1)C(C)=C(C(=O)OC)C2c1ccccc1 (some centres not stated)	x	x	n[10 µM]	n[10 µM]	x	x
COc1ccc2oc(-c3ccccc3[N+](=O)[O-])cc(=O)c2c1	8.2µM	6.51µM	n	n	n	u
CCNc1ccc(Br)cc(C(=O)/C=C/c2ccc3c(c2)OCO3)c1=O	u	18µM	n	n	n	n
COc1ccc2[nH]cc(CCNc3ccnc(-c4ccc5c(c4)OCO5)n3)c2c1	x	x	n	n	x	x
O=C(O)c1cc2ccccc2c2cc(Br)ccc12	n	n	n	n	n	n
COc1ccc(-c2c(O)c3cc(O)cc(O)c3oc2=O)cc1	x	x	u	n	x	x
CC(C)NC(=O)NC(=O)COC(=O)c1c2c(nc3ccccc13)CCC2	n	23.1µM	n	n	n	u

Source: PubChem BioAssay (National Center for Advancing Translational Sciences (NCATS))
